# Kir21 inh – Kir2.1 (mouse) channel inhibition; actives 0.85% (n = 310,000); P35561; B-score at 10 µM; HEK293-Kir2.1, FluxOR thallium flux fluorescence; hits give low values;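 active means fluorescence ratio B-score at or below minus 3 SD of library scores, with starting-brightness B-score within 2 SD, cut at about -4.2 in these data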;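 further: channel flux triggered by added potassium and thallium sulfate stimulus; B-score of peak minus minimum fluorescence over baseline after thallium stimulus; more negative B-score means stronger Kir2.1 block with less thallium influx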
# Target sequence (P35561 whole entry, looked up): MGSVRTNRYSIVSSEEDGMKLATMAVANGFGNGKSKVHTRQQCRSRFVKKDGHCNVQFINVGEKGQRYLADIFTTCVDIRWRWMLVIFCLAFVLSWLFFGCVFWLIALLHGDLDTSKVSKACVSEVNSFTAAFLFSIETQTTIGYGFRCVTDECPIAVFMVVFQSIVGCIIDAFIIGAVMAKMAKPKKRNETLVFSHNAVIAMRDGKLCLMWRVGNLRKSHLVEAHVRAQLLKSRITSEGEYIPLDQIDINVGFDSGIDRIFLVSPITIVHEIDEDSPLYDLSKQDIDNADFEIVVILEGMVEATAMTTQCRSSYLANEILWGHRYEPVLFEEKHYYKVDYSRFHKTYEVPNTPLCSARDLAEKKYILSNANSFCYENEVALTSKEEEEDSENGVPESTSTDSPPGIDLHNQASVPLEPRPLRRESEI
# FID counter – fluorescent intercalator displacement, NS3 helicase counter-screen; DNA fluorescent intercalator displacement, fluorescence; inhibition, % at 7.9 µM; actives 0.17% (n = 290,000); in the data active means inhibition above about 37%;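 further: 0% = vehicle and 100% = reference compound; higher means more ethidium bromide displaced from hairpin DNA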
# Rce1 inh – inhibitors of yeast Ras-converting enzyme | calls only | actives 0.27% (n = 290,000) | yeast membranes, quenched prenylated peptide cleavage fluorescence | Q03530;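 active means fall in fluorescence gain of 50% or more versus controls, with final raw signal at or below 3038400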;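 further: plate controls were neutral control wells for no effect and wells lacking membranes for full effect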
# PfM18AAP inh – blocks P. falciparum M18 aspartyl aminopeptidase. recombinant PfM18AAP, H-Glu-NHMec fluorogenic cleavage. inhibition, % at 7.35 µM. actives 1.2% (n = 290,000). AID 1822;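 active means inhibition above the campaign mean inhibition over all tested compounds plus 3 SD, cut at about 28% in these data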;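 further: 0% = plate median of test compound wells and 100% = 2 mM ZnCl2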
# * hit, by the source's call; i = inactive; ? = inconclusive; nt = not tested or not shown; + = active, no number. Hits are enriched below; roughly 2.3% of the tested compounds scored in any of these assays.
SMILES,Kir21 inh,FID counter,Rce1 inh,PfM18AAP inh
CC(=O)Nc1sc2c(c1-c1nc3ccccc3s1)CCN(C(C)C)C2,nt,60*,nt,11
Clc1ccc(OCCCNCc2ccccc2)c2ccccc12,-13*,32,nt,-8
CC(C)C[C@H](NC(=O)C1CCN(C(=O)[C@H](Cc2ccccc2)NC(=O)OC(C)(C)C)CC1)C(=O)O,2,-41,i,-7
C=CCc1ccc(OCCOCCOc2cccc3cccnc23)c(OC)c1,-4.9*,-35,i,-3
Cc1ccc(-c2nc(CN3CCCCC3)cc(CN3CCCCC3)c2O)cc1,0.35,9,+,3
CC(C)(C)c1ccccc1OCCCCCn1ccnc1,-7.4*,19,i,-3
CC(=O)Nc1cccc(NC(=O)CSc2nc3c(=O)n(C)c(=O)n(C)c3n2C)c1,-0.81,nt,i,nt
CCC(C)c1ccccc1OCCCNC1CCCC1 (configuration not stated),-5.9*,20,i,5
CC(C)[C@H](NC(=O)c1c(F)cccc1F)C(=O)Nc1cccc(Br)c1,-0.01,-16,i,-4
COc1ccc(-n2cc(CNC3CCN(C)CC3)c(-c3cccc(F)c3)n2)cc1,-3.2,42*,i,-2
Fc1ccc(CNCCC(Cc2ccccc2)c2ccco2)cc1 (configuration not stated),-15*,14,i,-5
CCCCN(CC)CCCNC(=O)c1cc2cc3ccc(OC)cc3nc2o1,-2,22,?,-4
Cc1c(C)c2ccc(OC(C)C(=O)NCCCN3CCOCC3)c(C)c2oc1=O (configuration not stated),0.77,12,+,-13
Cc1[nH]n(-c2ccccc2)c(=O)c1C(C[N+](=O)[O-])c1ccc(F)cc1 (configuration not stated),0.67,0,i,30*
CN(NS(=O)(=O)c1ccc(Cl)cc1)c1ncc(C(F)(F)F)cc1Cl,-6.4*,-17,i,-13
Cn1c(=O)c2[nH]c(-c3ccccc3Cl)c(O)c2n(C)c1=O,0.05,2,i,44*
Cc1ccc(O)c(N/C=C/C(=O)c2ccc(F)cc2)c1,-0.11,-10,i,28*
NS(=O)(=O)c1ccc(CCNC(=O)c2ccc3ccccc3n2)cc1,-0.02,-11,+,4
O=C(CCNS(=O)(=O)c1ccc2[nH]c(=O)oc2c1)NCc1ccc(F)cc1,0.41,0,i,-1
O=C(O)c1ccc(/C=N/n2cc(-c3ccccc3)[nH]c2=S)cc1,-1.8,-4,i,48*
COc1ccc(NC(=O)CSc2nccn2-c2ccccc2)c(OC)c1,-0.55,-23,i,-6
Cc1ccc(-n2nc3c(c2NC(=O)C(C)C)CS(=O)(=O)C3)c(C)c1,-0.22,-10,i,6
CC(=O)Oc1ccc(C(=O)[C@H]2[C@H]3C(=O)N(c4ccc(C)cc4)C(=O)[C@H]3[C@@H]3C=CC=NN32)cc1,0.14,-12,i,1
Cc1ccccc1NC(=S)NCC1CCN(C(C)c2ccccc2)C1 (configuration not stated),-1.5,5,i,4
COc1ccc(C(CCN(Cc2ccc(OC)c(OC)c2)C(C)=O)C(C)C)cc1 (configuration not stated),-2.2,-57,i,0
SMILES,Kir21 inh,FID counter,Rce1 inh,PfM18AAP inh
Cc1ccc(NC(=O)CSCC(=O)Nc2nnc(C)s2)cc1,0.06,nt,i,nt
CCN(CC)CCOc1ccc2c(c1)C(=NO)c1cc(OCCN(CC)CC)ccc1-2,-0.65,90*,i,-10
C=CCn1c(SCc2ccc(C(=O)OC)cc2)nnc1-c1sc(N)nc1C,-1.4,-26,i,10
COCC(C)NCc1cccc2ccccc12 (configuration not stated),-0.43,9,i,0
Cc1cc(C)c(OCCCCNCc2ccccc2)c(Cl)c1,-12*,22,i,6
O=C(NCCc1cccnc1)c1cc(COc2ccc(F)cc2Cl)on1,1.5,-20,+,5
CC(C)(C)c1ccc(/C=N/NC(=S)Nc2cccnc2)cc1,-0.94,-25,i,12
CCc1nnc(NC(=O)C2CC(=O)N(CCc3ccc(F)cc3)C2)s1 (configuration not stated),-0.32,-23,i,3
CC(C)Cc1nnc(NC(=O)CCC(=O)N2CCCCC2)s1,0.05,-36,i,3
Cc1cccc(C)c1NC(=O)COC(=O)c1cc[n+]([O-])cc1,0.13,nt,i,nt
CC(O)CNCCCOc1ccc(Cl)cc1C(C)(C)C (configuration not stated),-6.2*,23,i,-11
COc1ccc(OC)c2c1C(=O)C(Cl)=C(Cl)C2=O,-4.3*,2,i,23
CC[n+]1c(/C=C/N(C)c2ccccc2)n(-c2ccccc2)c2ccc(-c3nc4ccccc4s3)cc21,-7*,41*,i,1
Cc1[nH][nH]c(=O)c1C(c1ccc(F)cc1)c1c(C)[nH][nH]c1=O,2.6,-5,i,27
